In the library only some 11% were active in any assay of this set; here they are far more common.
ALDH1A1 block – ALDH1A1 (human) enzyme inhibition; Purified ALDH1A1, NADH fluorescence, propionaldehyde substrate; Potency, µM (series often up to 75.3 µM), for the others: at the highest dose activity, negative = inhibition, usual class: inhibitors; actives 7.3% (n = 220,000); AID 1030;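 also: potency is read from the fitted curve at half-maximal effect; plate controls were no enzyme wells and a reference inhibitor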
PNC assembly inh – blocks assembly of the perinucleolar compartment. actives 3.1% (n = 140,000). AID 2417. activity change (PNC), negative = inhibition, % at 10 µM. PC3M PTB-GFP, PNC prevalence imaging, 16 h; hits give low values;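 active = readout at or below -70, meaning at least 70% loss of cells showing the perinucleolar compartment, a nuclear body marking cancer cells; inconclusive = readout between -30 and a set limit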;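 also: plate controls were DMSO wells for no effect and camptothecin positive control wells for full effect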
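PC3M cells stably expressing PTB-GFP, 750–1000 cells/well, treated 16 h at 37 °C with compound (23 nl of library stock), in duplicate. After paraformaldehyde fixation and Hoechst stain, imaged at 20x; PNC prevalence scored by image analysis.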
HPGD block – inhibitors of human 15-hydroxyprostaglandin dehydrogenase (HPGD). P15428. purified HPGD, NADH fluorescence kinetic, PGE2 substrate. Potency, µM, inactives show at the top dose activity change, negative = inhibition, hits mostly inhibitors. actives 4.3% (n = 150,000); also: potency is read from the fitted curve at half-maximal effect
Target sequence (P15428 whole entry, looked up): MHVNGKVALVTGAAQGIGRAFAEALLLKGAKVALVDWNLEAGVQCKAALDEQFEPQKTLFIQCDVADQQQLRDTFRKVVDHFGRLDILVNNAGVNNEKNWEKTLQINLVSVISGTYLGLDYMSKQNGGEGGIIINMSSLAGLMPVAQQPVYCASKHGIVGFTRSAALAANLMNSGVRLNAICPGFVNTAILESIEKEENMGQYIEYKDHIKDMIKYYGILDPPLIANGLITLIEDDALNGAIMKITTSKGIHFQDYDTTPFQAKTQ
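20 nM HPGD preincubated 15 min at room temperature with compound in 50 mM Tris-HCl pH 8, 0.01% Tween 20. Started with 1 mM NAD+ and 30 uM prostaglandin E2; NADH fluorescence (360/450 nm) read 5 times over 30-s intervals, last minus first.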
NPSR antagonist – neuropeptide S receptor (human) antagonism, cAMP | Q6W5P4 | CHO-NPSR cells, cAMP TR-FRET, antagonist mode | Potency, µM (highest dose often 38.3 µM), without a hit: top-dose activity change, negative = inhibition, usual class: inhibitors | actives 1% (n = 220,000) | AID 1461; active = well fitted curve in the direction sought with a large enough effect; inconclusive = small, poorly fitted or top-dose-only effect, or another doubt; inactive = no such curve, though single readings can be large; an effect the other way counts as inactive or inconclusive; also: potency is read from the fitted curve at half-maximal effect; nearly all actives have a fitted effect of over 50% in size
IMPase Li inh – cell-permeable IMPase inhibitors with lithium potentiation | actives 0.35% (n = 210,000) | Potency, µM (series often up to 59.4 µM), inactives show top-dose activity, negative = IMPase inhibition, usual class: inhibitors | CHO-M1 cells, IP1 TR-FRET (IP-One), carbachol + lithium | AID 1457; active = well fitted curve in the direction sought with a large enough effect; inconclusive = small, poorly fitted or top-dose-only effect, or another doubt; inactive = no such curve, though single readings can be large; an effect the other way counts as inactive or inconclusive;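 also: IP1 builds up when IMPase is blocked and the TR-FRET signal falls; potency is read from the fitted curve at half-maximal effect; plate controls were basal vehicle for no effect and high inhibitor control for full effect; nearly all actives have a fitted effect of over 50% in size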
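Steps: plate 2000 CHO-M1 cells per well and culture 16–30 h; add compound and lithium; incubate 30 min, 37C; add d2-IP1 tracer and Eu cryptate anti-IP1 antibody in lysis buffer; read after 10 min at room temperature.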
IMPase cell inh – cell-permeable inhibitors of inositol monophosphatase (IMPase); CHO-M1 cells, IP1 accumulation, HTRF TR-FRET ratio; 120,000 tested, under 10 active; inhibition (IP1 accumulation), % at 46.1 µM; AID 901; P97697; active = well fitted curve in the direction sought with a large enough effect in the signal ratio, not every such curve was filed as active; inconclusive = small, poorly fitted or top-dose-only effect, or a change in a side signal; inactive = no such curve, though single readings can be large or run the other way; the % refers to the signal ratio;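 also: cells stimulated with carbachol in lithium chloride buffer; plate controls were DMSO basal wells for no effect and reference inhibitor wells for full effect; higher means more IMPase inhibition seen as more IP1 and lower FRET ratio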
Target sequence (P97697 whole entry, looked up): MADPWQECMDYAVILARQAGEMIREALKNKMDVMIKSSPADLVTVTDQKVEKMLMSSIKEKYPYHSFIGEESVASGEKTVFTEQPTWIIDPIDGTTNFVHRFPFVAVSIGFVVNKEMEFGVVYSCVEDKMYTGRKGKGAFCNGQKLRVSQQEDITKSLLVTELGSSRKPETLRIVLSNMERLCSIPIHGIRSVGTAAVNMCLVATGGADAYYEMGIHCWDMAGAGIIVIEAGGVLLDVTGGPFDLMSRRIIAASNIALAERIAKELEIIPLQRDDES
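Carbachol-driven Gq signalling in CHO-M1 cells (2000/well) generates IP1. Compounds that block IMPase raise IP1 and so reduce the FRET signal from Eu-anti-IP1 and d2-IP1 after a 10 min room-temperature lysis.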
* marks the source's active call; other numbers are inactive results; ? = inconclusive; . = no result shown; ! = a repeat was not active; [ ] = another dose, or the depositor's remark. Unless noted, calls follow the shape of the dose curve; as a rule, active = well fitted inhibition curve with a large enough effect (not every such curve was filed as active); inconclusive = small, poorly fitted or top-dose-only effect, or another doubt; inactive = no such curve, though single readings can be large or run the other way. Unless noted, % is scaled to controls: 0 for no effect and ±100 for the full control effect.

SMILES	ALDH1A1 block	PNC assembly inh	HPGD block	NPSR antagonist	IMPase Li inh	IMPase cell inh
Cc1ccc(S(=O)(=O)CCSc2nccn2C)cc1	-12%	.	.	-17%	.	.
O=C(Nc1cc(S(=O)(=O)Nc2ccc(Cl)cc2)ccc1N1CCCCC1)c1ccc(F)cc1Cl	32µM*	?	?	-58%	3%	.
O=c1c(-c2cccs2)nc2cncnc2n1Cc1ccccc1	?	.	.	.	1%	.
Cc1ccc(CNC(=O)CCS(=O)(=O)c2cc(Br)cc3c2N(C(=O)C2CC2)CC3)o1	10µM*	?	?	22%[46.1 µM]	18%[38.3 µM]	7
Cc1nn2c(NCCN3CCOCC3)c3c(nc2c1-c1ccccc1)CCCC3	.	.	.	-39%	.	.
COc1ccc(C2=NOC(COc3ccc([N+](=O)[O-])cc3)C2)cc1 (stereo not given)	.	.	.	-11%	.	.
COC(=O)c1sccc1NC(=O)NC1CCCCC1	-6%	.	.	10%	-7%	.
CCCCCC(O)(CCN1CCCCC1)c1ccc(OCC)cc1 (stereo not given)	1.8µM*	.	.	0%	8%	.
O=C(CCSc1nc(-c2ccco2)cc(C(F)(F)F)n1)NCC1CCCO1 (stereo not given)	-15%	36	?	-9%[46.1 µM]	-3%[38.3 µM]	2
CCc1nc(N[C@H](C(=O)O)C(C)CC)c2oc3ccccc3c2n1 (stereo not given in full)	0.5µM*	25	-6%	-6%[46.1 µM]	-9%[38.3 µM]	-6
O=C(NCCCN1CCOCC1)c1sc2cc(Cl)ccc2c1Cl	1%	.	.	-4%	6%	.
COc1ccc(CCNC(=O)c2ccc(CNS(=O)(=O)c3ccccc3)cc2)cc1OC	2.5µM*	-20	-11%	10%	21%	.
COC(=O)[C@@]1(C)C=C[C@@H](Cc2ccccc2)N1C	?	.	-9%	.	3%	.
CC(C)C1NC(=S)N(C2CCCCC2)C1=O (stereo not given)	-23%	-17	-25%	-3%	-2%	.
COc1ccc(NC(=O)Cc2coc3cc(C)c(C(C)C)cc23)cc1S(=O)(=O)N1CCOCC1	22µM*	?	-14%	-2%[46.1 µM]	10%	3
O=Nc1c(-c2c(O)[nH]c3ccccc23)[nH]c2ccccc12	-9%	.	-21%	5%[46.1 µM]	33%	20
C/C(=N\NC(=O)c1ccc(Cl)c(Cl)c1)c1ccc(Br)s1	-10%	-11	-20%	0%	7%	-16
COC(=O)c1ccc2c(=O)n(CCN3CCOCC3)c(=S)[nH]c2c1	4µM*	-100*	-6%	3%[46.1 µM]	13%[38.3 µM]	18
COCCCn1c(=O)/c(=C\c2ccccc2OC(F)F)s/c1=C(/C#N)C(=O)N1CCOCC1	6.3µM*	.	.	-23%	13%	.
CCCCn1c(-c2csc3c2CCCC3)n[nH]c1=S	?	-4	16µM*	12%[46.1 µM]	58%[38.3 µM]	15
O=C(Nc1cccc2oc(=O)ccc12)c1ccc([N+](=O)[O-])cc1[N+](=O)[O-]	7.9µM*	25	-13%	4%	1%	.
COc1ccc(-c2c(C#N)c(N)nc3c2CCC3)cc1	?	.	.	2%	5%	.
CC(C)OC(=O)c1c(NC(=O)Cn2cnc([N+](=O)[O-])n2)sc2c1CCCC2	13µM*	?	-27%	-19%[46.1 µM]	13%[38.3 µM]	2
CC(C)CNS(=O)(=O)c1ccc(CCC(=O)NCc2ccco2)cc1	2µM*	0	-21%	-7%[46.1 µM]	12%	8
CCCCn1c(-c2csc3ccccc23)n[nH]c1=S	?	4	?	4%[46.1 µM]	30%[38.3 µM]	-1
C/C(N)=C(/C#N)C(=O)CSc1nc2ccccc2c(=O)n1-c1ccc(C)cc1	?	-26	-20%	-19%	?	5

Source: PubChem (National Center for Advancing Translational Sciences (NCATS))
